In the supplement of paper PMC13380429:

Tested on: Vero E6 infected with SARS-CoV-2
Experiment: inhibition of SARS-CoV-2 cytopathic effect; higher = more antiviral protection, active = above 15
Conditions: 48 h

Measured: inhibition of SARS-CoV-2 cytopathic effect

Cc1c(CN(C)C(=O)/C=C/c2cnc3c(c2)CCC(=O)N3)oc2ccccc12
inactive: 1 nM 0.18% | 8.33 nM -1.15% | 100 nM 1.59% | 833.33 nM 0.21% | 10000 nM -1.4%

CC[N+](C)(CC)CC(=O)Nc1c(C)cccc1C [N-methyllidocaine-iodide]
inactive: 1 nM 1.32% | 8.33 nM 2.44% | 100 nM 0.64% | 833.33 nM 1.63% | 10000 nM 1.7%

OCc1ccc(O[C@@H]2O[C@H](CO)[C@@H](O)[C@H](O)[C@H]2O)cc1 [gastrodin]
inactive: 1 nM -0.38% | 8.33 nM -2.3% | 100 nM -2.66% | 833.33 nM -2.37% | 10000 nM -4.3%

CC(C)(C)C(=O)Oc1ccc(S(=O)(=O)Nc2ccccc2C(=O)NCC(=O)O)cc1 [sivelestat]
inactive: 1 nM 1.78% | 8.33 nM -0.24% | 100 nM 0.61% | 833.33 nM 1.84% | 10000 nM -1.94%

O=C1COc2c(CCNCCN(C(=O)CCNCCc3ccc(Cl)c(Cl)c3)C3CCCCC3)ccc(O)c2N1
inactive: 1 nM -5.28% | 8.33 nM -4.67% | 100 nM -5.93% | 833.33 nM -1.32% | 10000 nM -3.71%

COc1ccc(-c2oc3cc(OC)ccc3c2C(=O)c2ccc(C#N)cc2)cc1
inactive: 1 nM -2.41% | 8.33 nM -2.08% | 100 nM -3.03% | 833.33 nM -3.9% | 10000 nM 1.7%

NC(=O)c1ccc(-c2nc(-c3ccccn3)c(-c3ccc4c(c3)OCO4)[nH]2)cc1
inactive: 1 nM -0.24% | 8.33 nM 0.7% | 100 nM 0.26% | 833.33 nM -3.74% | 10000 nM -3.14%

Nc1nc(=O)c(Br)c(-c2ccccc2)[nH]1 [bropirimine]
inactive: 1 nM -2.33% | 8.33 nM 1.04% | 100 nM 1.75% | 833.33 nM -0.1% | 10000 nM -0.45%

CC1CC(OC(=O)C(O)c2ccccc2)CC(C)(C)C1 (stereo not given) [cyclandelate]
inactive: 1 nM -0.8% | 8.33 nM 0.54% | 100 nM -0.37% | 833.33 nM -0.91% | 10000 nM -1.81%

CC(C)(CO)c1cc2cc(NC(=O)C3(c4ccc5c(c4)OC(F)(F)O5)CC3)c(F)cc2n1C[C@@H](O)CO [tezacaftor]
inactive: 1 nM 0.35% | 8.33 nM 0.97% | 100 nM -1.35% | 833.33 nM 1.62% | 10000 nM 0.29%

COc1cc2c(c(OC)c1OC)-c1c(cc3c(c1OC)OCO3)C[C@H](C)[C@@](C)(O)C2 [schisandrol-B]
inactive: 1 nM 3.78% | 8.33 nM 3.17% | 100 nM 2.65% | 833.33 nM 2.33% | 10000 nM 1.68%

Cc1ccc(NC2=NCCN2)c(Cl)c1 [tolonidine]
inactive: 1 nM 1.65% | 8.33 nM 0.34% | 100 nM 0.64% | 833.33 nM -0.01% | 10000 nM 0.42%

O=C(O)c1ccc(S(=O)(=O)N(Cl)Cl)cc1 [halazone]
inactive: 1 nM -0.04% | 8.33 nM 2.43% | 100 nM -0.73% | 833.33 nM -4.46% | 10000 nM -0.76%

O=C(/C=C/c1cccc(S(=O)(=O)Nc2ccccc2)c1)NO [belinostat]
inactive: 1 nM -1.11% | 8.33 nM 0.41% | 100 nM -1.26% | 833.33 nM -13.7% | 10000 nM -27.1%

N[C@@H](CC(=O)N1CCn2c(nnc2C(F)(F)F)C1)Cc1cc(F)c(F)cc1F [sitagliptin]
inactive: 1 nM -0.24% | 8.33 nM 1.03% | 100 nM 2.43% | 833.33 nM 3.7% | 10000 nM 1%

Clc1ccc(C2(c3ccc(-c4cn[nH]c4)cc3)CCNCC2)cc1
inactive: 1 nM 1.57% | 8.33 nM -1.08% | 100 nM 1.96% | 833.33 nM -6.2% | 10000 nM -7.71%

Cc1cc2ncc(C(=O)NCC(C)(C)NCC(=O)N3CCC[C@H]3C#N)cn2n1 [anagliptin]
inactive: 1 nM -0.17% | 8.33 nM -0.56% | 100 nM -0.23% | 833.33 nM 0.84% | 10000 nM 0.07%

C=C[C@]1(C)CC[C@@H](C(=C)C)C[C@H]1C(=C)C [beta-elemene]
inactive: 1 nM 2.14% | 8.33 nM 1.03% | 100 nM 0.39% | 833.33 nM 0.7% | 10000 nM 0.82%

CC(C)NCC(O)COc1cccc2[nH]ccc12 (stereo not given) [pindolol]
inactive: 1 nM -3.04% | 8.33 nM 0.875% | 100 nM 0.95% | 833.33 nM -0.725% | 10000 nM -1.61%

OC[C@H]1O[C@@H](c2ccc(Cl)c(Cc3ccc(O[C@H]4CCOC4)cc3)c2)[C@H](O)[C@@H](O)[C@@H]1O [empagliflozin]
inactive: 1 nM 1.11% | 8.33 nM -0.27% | 100 nM 0.91% | 833.33 nM 1.13% | 10000 nM -2.24%

C=CCNc1ncnc2ccc(Br)cc12
inactive: 1 nM 2.47% | 8.33 nM 5.36% | 100 nM 4.33% | 833.33 nM 0.12% | 10000 nM 0.96%

O=C(OC(C(F)(F)F)C(F)(F)F)N1CCN(Cc2cccc(Oc3ccccc3)c2)CC1
inactive: 1 nM 3.59% | 8.33 nM 4.7% | 100 nM 3.33% | 833.33 nM 3.51% | 10000 nM 2.77%

COCCOc1cnc2ccn([C@H](C)c3nnc4c(F)cc(-c5cnn(C)c5)cn34)c(=O)c2c1
inactive: 1 nM -0.43% | 8.33 nM -1.31% | 100 nM 0.19% | 833.33 nM -0.75% | 10000 nM -0.37%

C#CCC(Cc1cnc2nc(N)nc(N)c2n1)c1ccc(C(=O)N[C@@H](CCC(=O)O)C(=O)O)cc1 (stereo not given in full) [pralatrexate]
inactive: 1 nM 1.9% | 8.33 nM -0.71% | 100 nM -3.9% | 833.33 nM -4.99% | 10000 nM -6.91%

CNCCCOc1cc(F)c(-c2c(Cl)nc3ncnn3c2N[C@@H](C)C(F)(F)F)c(F)c1 [cevipabulin]
inactive: 1 nM 1.36% | 8.33 nM 1.13% | 100 nM 2.89% | 833.33 nM 6.1% | 10000 nM -0.76%

O=C(CCBr)N1CCN(C(=O)CCBr)CC1 [pipobroman]
inactive: 1 nM 0.26% | 8.33 nM -0.92% | 100 nM -3.06% | 833.33 nM -6.9% | 10000 nM -3.48%

Nc1nc2c(c(N3CCNCC3)n1)CCC1=C2[C@@H]2CCCC[C@@H]2O1
inactive: 1 nM 1.61% | 8.33 nM 0.48% | 100 nM 1.56% | 833.33 nM 2.05% | 10000 nM -2.01%

O=C(O)c1cccnc1C(=O)O [quinolinic-acid]
inactive: 1 nM 1.12% | 8.33 nM -1.19% | 100 nM 0.73% | 833.33 nM -1.65% | 10000 nM -4.35%

C[C@@H](O)[C@H]1C(=O)N2C(C(=O)O)=C(SCCNC=N)C[C@H]12 [imipenem]
inactive: 1 nM 2.08% | 8.33 nM 10% | 100 nM 9.32% | 833.33 nM 2.66% | 10000 nM 4.17%

CCCCCCCCCCCCCCCCO [1-hexadecanol]
inactive: 1 nM -1.82% | 8.33 nM 0.36% | 100 nM -0.66% | 833.33 nM -0.99% | 10000 nM -4.02%

COc1ccc(-n2c(SCCCN3C(=O)c4cccc5cccc(c45)C3=O)nnc2-c2ccncc2)cc1
inactive: 1 nM -0.26% | 8.33 nM 2.51% | 100 nM -0.79% | 833.33 nM -0.8% | 10000 nM -1.41%

O=C(Cn1ccnc1[N+](=O)[O-])NCCO [etanidazole]
inactive: 1 nM 0.32% | 8.33 nM 0.33% | 100 nM 4.88% | 833.33 nM -1.27% | 10000 nM -0.88%

Cc1cc2sc(NC(=O)Cc3ccccc3)nc2cc1Cl
inactive: 1 nM 2.05% | 8.33 nM 2.12% | 100 nM 2.19% | 833.33 nM 0.81% | 10000 nM 3.87%

O=C(CCCN1CCN(c2ccccn2)CC1)c1ccc(F)cc1 [azaperone]
inactive: 1 nM 0% | 8.33 nM -7.58% | 100 nM -6.03% | 833.33 nM -5.15% | 10000 nM 0.26%

CC(=O)O/N=C1\C(=O)N(Cc2cc(Cl)ccc2Cl)c2ccc(Cl)cc21
inactive: 1 nM -1.23% | 8.33 nM 0.39% | 100 nM 0.49% | 833.33 nM 3.77% | 10000 nM 4.47%

O=C(O)c1ccc(S(=O)(=O)N(Cc2ccc(OC(F)(F)F)cc2)c2ncc(C(F)(F)F)cc2Cl)cc1
inactive: 1 nM 1.52% | 8.33 nM -0.05% | 100 nM 1.73% | 833.33 nM 1.99% | 10000 nM 4.63%

CCCCCCCCCCCCCCC[C@@H](O)[C@@H](N)CO [safingol]
inactive: 1 nM 3.01% | 8.33 nM 0.67% | 100 nM 1.42% | 833.33 nM 2.02% | 10000 nM -4.84%

CCCn1c(=O)c(C)cn2nc(N)nc12
inactive: 1 nM 3.43% | 8.33 nM 2.31% | 100 nM -0.1% | 833.33 nM 2.28% | 10000 nM -2.15%

NC(=O)c1cccc(N)c1 [3-amino-benzamide]
inactive: 1 nM -2.7% | 8.33 nM -0.97% | 100 nM -0.7% | 833.33 nM -1.13% | 10000 nM 0.61%

O=C1CCC(N2C(=O)c3ccccc3C2=O)C(=O)N1 (stereo not given) [thalidomide]
inactive: 1 nM 5.17% | 8.33 nM -1.38% | 100 nM -2.47% | 833.33 nM -1.68% | 10000 nM -4.45%

CCCCN(CCCC)CCCOC(=O)c1ccc(N)cc1 [butacaine]
inactive: 1 nM 1.8% | 8.33 nM 5.07% | 100 nM 2.1% | 833.33 nM -1.71% | 10000 nM -2.04%
